In PubChem BioAssay (Tox21):
Inconclusive results are not listed. Active and inactive are the calls of the source. The call rests on the fitted dose curve; in most records, active means well fitted activation curve with a large enough effect; inconclusive means small, poorly fitted or top-dose-only effect; inactive means flat fitted curve, though single readings scatter.

assay: qHTS assay to identify small molecule phospholipidosis (PLD) inducers (AID 1259344); settings: HepG2 phospholipidosis, LipidTOX Red imaging, 24 h; series mostly up to 38.3 µM; PLD induction: at the top concentration
Text: National Center for Advancing Translational Sciences [NCATS]
Drug-induced Phospholipidosis (PLD) caused by cationic amphiphilic drugs is characterized by the appearance of unicentric or multicentric-lamellar bodies when viewed under electron microscope. Electron microscopy is the gold standard method for PLD detection, however, this method is time-consuming and labor intensive, making it unsuitable for evaluating a large set of compounds. A cell-based phospholipidosis assay has been developed using the LipidTox reagent in HepG2 cells and miniaturized into a 1536-well plate format. Drug induced phospholipid accumulation is stained with the LipidTox dyes in red color which then is determined using an automated high content screening system.
HepG2 cells are dispensed at 900 cells/3 uL/well into Collagen I-coated 1536-well black-wall/clear-bottom assay plates (Greiner Bio-One, Monroe, NC) using the Multidrop Combi 8 channel dispenser (Thermo Fisher, Waltham, MA, USA). The assay plates are incubated at 37 C for 4 hours to allow the cell attachment. 3 uL of 1:500 LipidTOX Red dye is added using the dispenser, and then 23 nL compounds are added via a Wako Pintool station (Wako Automation, San Diego, CA). Amiodarone, a known PLD inducer, was used as a positive control and DMSO was used as a negative control. The assay plates were then incubated at 37 C for 24 hours.
For fixations, 4 uL of 8% paraformaldehyde fixative solution containing 10 ug/mL Hoechst 33342 in Dulbecco's phosphate-buffered saline (DPBS) is added using a Kalypsys washer/dispenser (Kalypsys, San Diego, CA, USA). After incubation at room temperature for 30 min, the assay plates are washed once with DPBS using a Kalypsys washer/dispenser. The assay plates are then sealed and stored at 4 C before imaging. The fluorescence intensities (595 nm excitation, 615 nm emission for LipidTOX; 352 nm excitation, 461 nm emission for Hoechst 33342) are measured using an ImageXpress Micro Widefield High Content Screening System (Molecular Devices, Sunnyvale, CA, USA) with a 20x Plan Fluor objective. Images are acquired for one site in each well and analyzed with the MetaXpress software (Molecular Devices) using the Transfluor module. Several algorithmic outputs, such as pit count per well, pit count per cell, pit integrated intensity per well, and pit integrated intensity per cell, are used for quantitative image analysis for PLD.
On the % scale 0 is the no-effect control and ±100 the full control effect; potency means the concentration at half of the fitted maximal effect.

Row | SMILES | PLD induction | Potency
1 | O=C(O)COCCN1CCN(C(c2ccccc2)c2ccc(Cl)cc2)CC1 (stereo not given) | 0.0822% [at 15.5 µM] (inactive) | –
2 | CC/C=C\C/C=C\C/C=C\CCCCCCCC(=O)O | -0.584% (inactive) | –
3 | C=C[C@@]1(C)CC(=O)[C@]2(O)[C@@]3(C)[C@@H](O)CCC(C)(C)[C@@H]3[C@H](O)[C@H](OC(C)=O)[C@@]2(C)O1 | -0.914% (inactive) | –
4 | CC/C(=C(/CC)c1ccc(O)cc1)c1ccc(O)cc1 | 10.4% (inactive) | –
5 | O=C1OC2(c3ccccc31)c1cc(I)c(O)c(I)c1Oc1c2cc(I)c(O)c1I | -1.37% (inactive) | –
6 | NC[C@H](O)c1ccc(O)c(O)c1 | -0.584% (inactive) | –
7 | FC(F)(F)C(Cl)Br (stereo not given) | -0.336% (inactive) | –
8 | CC1(C)C(C=C(Cl)Cl)C1C(=O)OCc1cccc(Oc2ccccc2)c1 (stereo not given) | 1.56% (inactive) | –
9 | CCc1cccc2c3c([nH]c12)C(CC)(CC(=O)O)OCC3 (stereo not given) | 0.455% (inactive) | –
10 | C=C[C@H]1CN2CC[C@H]1C[C@@H]2[C@@H](O)c1ccnc2ccc(OC)cc12 | 15.6% (inactive) | –
11 | C[C@]12CC[C@@H]3c4ccc(O)cc4CC[C@H]3[C@@H]1CC[C@@H]2O | 11.6% (inactive) | –
12 | CN(C)CCCN1c2ccccc2Sc2ccc(Cl)cc21 | – | 3.16 µM (active)
13 | CC1(C)OC(=O)NC1=O | -0.0465% (inactive) | –
14 | Cc1cccc(Nc2ccccc2C(=O)O)c1C | -0.14% (inactive) | –
15 | Cc1ccc(/C(=C\CN2CCCC2)c2ccccn2)cc1 | 3.48% (inactive) | –
16 | CC(=O)Oc1ccc(C(c2ccc(OC(C)=O)cc2)c2ccccn2)cc1 | 1.36% (inactive) | –
17 | CC(C)[N+](C)(CCOC(=O)C1c2ccccc2Oc2ccccc21)C(C)C | -0.0419% (inactive) | –
18 | C[N+](C)(C)CCO | -0.0667% (inactive) | –
19 | CC(C)(Oc1ccc(Cl)cc1)C(=O)O | 0.467% (inactive) | –
20 | Cc1ccc(S(=O)(=O)O)cc1C | -0.0572% (inactive) | –

Row | SMILES | PLD induction | Potency
21 | C[C@]12C=CC(=O)C=C1CC[C@H]1[C@@H]3C[C@@H](O)[C@](O)(C(=O)CO)[C@@]3(C)C[C@H](O)[C@@]12F | 0.0394% (inactive) | –
22 | CNC[C@H](O)c1ccc(O)c(O)c1 | -1.15% (inactive) | –
23 | CC(=O)O[C@]1(C(C)=O)CC[C@H]2[C@@H]3C=C(Cl)C4=CC(=O)CC[C@]4(C)[C@H]3CC[C@@]21C | 12.8% (inactive) | –
24 | CC(C)[C@@H]1CC[C@@H](C)CC1=O | -0.45% (inactive) | –
25 | CCCCCCCC/C=C\CCCCCCCC(=O)O | 0.56% (inactive) | –
26 | C/C=C/C(=O)N(CC)c1ccccc1C | -0.276% [at 15.5 µM] (inactive) | –
27 | CC(=O)O[C@]1(C(C)=O)CC[C@H]2[C@@H]3C=C(C)C4=CC(=O)CC[C@]4(C)[C@H]3CC[C@@]21C | 11.9% [at 15.5 µM] (inactive) | –
28 | CC(=O)Oc1c(C)c(C)c2c(c1C)CC[C@@](C)(CCC[C@H](C)CCC[C@H](C)CCCC(C)C)O2 | – | inactive
29 | CCC(Cc1c(I)cc(I)c(N)c1I)C(=O)O (stereo not given) | 0.176% [at 15.5 µM] (inactive) | –
30 | CCCCCCCCCCC(CO)CCCCCCCC (stereo not given) | -1.93% (inactive) | –
31 | CN(C)/N=N/c1nc[nH]c1C(N)=O | 5.85% (inactive) | –
32 | NCCN | -0.37% (inactive) | –
33 | CC1(C)O[C@@H]2C[C@H]3[C@@H]4C[C@H](F)C5=CC(=O)C=C[C@]5(C)[C@@]4(F)[C@@H](O)C[C@]3(C)[C@]2(C(=O)CO)O1 | 1.03% (inactive) | –
34 | O=Cc1ccccc1C=O | -0.493% (inactive) | –
35 | COc1cc([C@H]2Oc3cc([C@H]4Oc5cc(O)cc(O)c5C(=O)[C@@H]4O)ccc3O[C@@H]2CO)ccc1O | -0.9% (inactive) | –
36 | O=C(O)c1cc(=O)[nH]c(=O)[nH]1 | 0.573% (inactive) | –
37 | IC(I)I | -0.396% (inactive) | –
38 | CC(=O)[C@@]1(O)CC[C@H]2[C@@H]3C[C@H](C)C4=CC(=O)C=C[C@]4(C)[C@@]3(F)[C@@H](O)C[C@@]21C | -0.376% [at 15.5 µM] (inactive) | –
39 | C=C[C@H]1CN2CC[C@H]1C[C@H]2[C@H](O)c1ccnc2ccc(OC)cc12 | – | inactive
40 | Cc1ccc(S(=O)(=O)NCl)cc1 | -0.72% (inactive) | –
